From PubChem BioAssay
Most compounds without a hit are left out; they make up all but 2.9% or so of the library.
H9c2 protect = myocardial damage modulation in H9c2 cells. protection from H2O2 cell death, % at 20 µM. hit rate 0.63% among 360,000. H9c2 cardiomyocytes, H2O2 injury protection, ATPLite, 2 h. AID 588492;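 active = compounds giving at least 50% protection of heart cells from peroxide-induced death in the single-dose screen, raw or plate-pattern-corrected value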;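 also: 0% = DMSO wells with peroxide and 100% = DMSO wells without peroxide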
DAGLB inhibitor = blocks human DAGLB lipase activity; hit rate 0.059% among 340,000; AID 504411; Q8NCG7; HEK293T DAGLB membrane lysate, EnzChek fluorogenic substrate; inhibition, % at 5.17 µM; in the data active = inhibition above about 34%;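 also: 0% = enzyme with vehicle and 100% = wells lacking enzyme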
Target sequence (Q8NCG7 whole entry, looked up): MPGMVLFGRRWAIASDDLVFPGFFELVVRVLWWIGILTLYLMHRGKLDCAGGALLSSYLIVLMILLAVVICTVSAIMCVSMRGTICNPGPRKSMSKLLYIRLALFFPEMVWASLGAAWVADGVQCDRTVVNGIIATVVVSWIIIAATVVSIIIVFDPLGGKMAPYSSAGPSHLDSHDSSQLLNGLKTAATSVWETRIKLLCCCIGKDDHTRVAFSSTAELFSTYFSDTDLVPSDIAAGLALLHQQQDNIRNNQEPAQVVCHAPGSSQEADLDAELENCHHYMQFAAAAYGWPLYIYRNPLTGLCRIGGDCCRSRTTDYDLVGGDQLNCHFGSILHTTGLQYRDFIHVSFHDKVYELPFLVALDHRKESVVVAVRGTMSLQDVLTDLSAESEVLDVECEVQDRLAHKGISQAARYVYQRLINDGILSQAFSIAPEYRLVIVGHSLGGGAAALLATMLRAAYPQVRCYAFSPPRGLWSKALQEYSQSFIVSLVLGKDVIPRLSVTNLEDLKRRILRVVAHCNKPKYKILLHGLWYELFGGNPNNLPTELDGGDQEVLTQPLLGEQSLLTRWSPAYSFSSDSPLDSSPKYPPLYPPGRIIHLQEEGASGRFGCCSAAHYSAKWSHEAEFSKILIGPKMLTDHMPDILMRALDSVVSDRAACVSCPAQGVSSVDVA
ABHD5 PLIN5 PPI = ABHD5-PLIN5 protein interaction inhibition. Q00G26+Q8WTS1. Split G. princeps luciferase complementation, luminescence, 4 h. inhibition, % at 4 µM. hit rate 0.78% among 360,000. AID 602281;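 active = inhibition above the mean inhibition across every tested compound plus 3 SD, cut at about 22% in these data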;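 also: 0% = DMSO only wells and the 100% control is not disclosed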
Myeloid diff 2 = compounds promoting myeloid differentiation | ER-HoxA9 myeloid progenitors, lysozyme-GFP differentiation, flow cytometry | calls only at 10 µM | hit rate 1% among 360,000 | AID 624256;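 active = normalized GFP-positive differentiation at or above the plate's own cutoff, the solvent-only control mean plus 3 SD; inconclusive = no clear call, values can overlap the other calls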;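 also: cells exposed to compound for four days before flow analysis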
HGIII-sPLA2 inh = Blocks human group III sPLA2 activity; hit rate 0.56% among 370,000; inhibition, % at 12.2 µM; QFRET BODIPY PC-A2 liposome hydrolysis, fluorescence;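 active = inhibition above mean plus 3 SD of compounds lying within the high and low control bounds, cut at about 19% in these data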;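 also: 0% = median of test compound wells and 100% = no enzyme DMSO wells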
Rtt109 HAT inh = inhibitors of Candida albicans Rtt109/Vps75 histone acetyltransferase. purified Rtt109/Vps75, ThioGlo CoA-SH fluorescence, 4 h. inhibition, % at 34.9 µM. hit rate 0.16% among 330,000;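 active = inhibition of at least 50% in every replicate; inconclusive = best replicate reaches 50% inhibition but some replicates fall short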
* = called active by the depositor; i = inactive; ? = inconclusive; . = no result given; + = active, no number.

SMILES	H9c2 protect	DAGLB inhibitor	ABHD5 PLIN5 PPI	Myeloid diff 2	HGIII-sPLA2 inh	Rtt109 HAT inh
C=C1C(=O)[C@]23C[C@H]1CC[C@H]2[C@]1(C)[C@@H](OC(C)=O)CC[C@@](C)(C(=O)O)[C@H]1C[C@@H]3OC(C)=O	-4	.	14	i	8	.
CCOC(=O)CNC(=O)CSc1nc2cccnc2n1C	4	3	-1	i	-2	.
COc1cc(CNc2nc(C)c([N+](=O)[O-])c(C)c2C#N)cc(OC)c1OC	-14	-3	-1	i	1	1
COc1ccc(C)cc1N(C(=O)c1ccco1)C(C(=O)NC1CCCC1)c1ccc(N2CCOCC2)cc1 (centres undefined)	-1	-1	4	+	0	5
O=C(CN1CC(=O)Oc2ccccc21)OCC(=O)c1ccc(F)cc1	-4	-3	0	i	4	-2
O=[N+]([O-])c1ccc(-c2nc(Nc3ccc(O)cc3)c3ccccc3n2)cc1	52*	5	0	i	5	-3
CC(=O)NCC1COc2ccccc2O1 (centres undefined)	10	0	-1	i	-2	-5
COc1cccc(-c2nn(-c3ccccc3)cc2C(=O)Nc2nccs2)c1	63*	-4	2	i	-3	7
Cc1ccn2c(C(=O)N/N=C\c3ccccc3[N+](=O)[O-])c(C)nc2c1	9	3	-6	+	6	0
COc1ccccc1NC(=O)COc1cccc2c1CCNC2=O	64*	2	0	i	-5	6
Cc1cc(O)c(-c2cc(C(=O)NCc3ccc4c(c3)OCO4)[nH]n2)cc1C	0	-2	4	+	-2	10
CC(C)(O)C#Cc1ccc(N2C(c3ccsc3)=Cc3ccc(F)cc3C2c2c[nH]c3ccc(C#N)cc23)cc1 (centres undefined)	.	.	-1	+	-3	.
COc1ccc2c(c1OC)C(=O)N1c3ccccc3C(=O)N(c3ccccc3)C21 (centres undefined)	54*	-4	1	i	4	19
CCOc1ccc(OCc2cccc(C(=O)N/N=C/c3cccnc3)c2)cc1	-6	1	-14	i	4	1
CC(=NNC(=S)Nc1ccccc1Cl)c1ccccn1	34	7	1	?	13	-4
O=C(CNC(=O)c1ccccc1Cl)NCC(c1cccs1)N1CCOCC1 (centres undefined)	3	-2	0	i	-5	-1
COc1ccc(C2=NS(=O)(=O)N(C)C(C(=O)N3CCc4ccccc4C3)=C2)cc1OC	-26	-4	3	+	-4	17
Cc1cc(C(=O)N/N=C/c2cc(Br)cc(Br)c2OC(=O)c2cccc(F)c2)n[nH]1	83*	2	-4	i	6	-3
COc1ccc(C2=NS(=O)(=O)N(C)C(C(=O)NCc3ccccc3)=C2)cc1OC	-2	-1	-8	i	-5	4
Cc1ccc(OCC(=O)N/N=C\c2ccc(C)o2)c([N+](=O)[O-])c1	-5	0	2	+	-3	0
COCCn1c(=NC(=O)c2nc3ccccc3s2)sc2cc(S(C)(=O)=O)ccc21	58*	4	-6	i	5	-4
CCCCNC(=O)[C@@H]1CCCN1S(=O)(=O)c1cccc2cccnc12	16	0	-4	i	-3	5
O=C(Nc1cc(C(F)(F)F)ccc1F)C1CCCC1	-5	-4	0	i	-4	30
O=C1OC(Nc2ccc3c(c2)OCO3)c2ccccc21 (centres undefined)	18	3	-1	+	3	5
CCn1c(N2CCC(C)CC2)nc2c1c(=O)n(C)c(=O)n2C	2	-3	0	i	26*	-1
SMILES	H9c2 protect	DAGLB inhibitor	ABHD5 PLIN5 PPI	Myeloid diff 2	HGIII-sPLA2 inh	Rtt109 HAT inh
O=C(Nc1cc(Cl)ccc1O)c1cc(-c2ccco2)on1	-13	-1	4	?	5	-1
COc1ccc(-c2cc(-c3ccc(O)cc3)nc(N)c2C#N)cc1OC	56*	3	8	i	-29	.
Cc1cc(N=Cc2c(O)ccc3cc(Br)ccc23)no1	66*	11	-2	i	0	9
O=C(/C=C/c1ccc(Cl)c([N+](=O)[O-])c1)Nc1ccc(N2CCCC2)cc1	-11	10	4	i	7	-2
CC(=O)Nc1c(I)c(C(=O)N[C@H]2C(O)O[C@H](CO)[C@@H](O)[C@@H]2O)c(I)c(N(C)C(C)=O)c1I (some centres undefined)	-2	-1	4	i	0	2
O=c1c2ccc([N+](=O)[O-])cc2ncn1CCOc1ccccc1	46	-6	3	+	1	-4
Cc1cc(C)cc(OCc2ccc(C(=O)NN)o2)c1	6	-8	-8	+	0	-1
Cc1cccc(NC(=O)Nc2ccc(F)cc2)n1	-11	-4	-10	+	-5	-3
CC(=O)c1ccc(C(=O)Nc2ccc(N3CCOCC3)cc2)cc1	-1	0	-4	i	5	4
CCCNc1c(F)c(F)c2c(C)c3ccccc3nc2c1F	-4	-9	-10	+	1	15
CCCCCCNC(=O)O[C@H]1Cn2c(=O)ccc(=O)n2[C@@H]2CN(S(=O)(=O)c3ccc(C)cc3)C[C@]12O	-9	7	23*	i	-4	.
Cc1nnc(C)n1/N=C/c1cc(Br)cc(Br)c1O	78*	6	-4	i	-1	-8
CC1CCCCC1NC(=O)CCCCn1c(=O)[nH]c2ccsc2c1=O (centres undefined)	-4	0	1	+	3	-2
N=C1C(c2ccccc2)=C(O)CN1NC(=O)c1ccccc1	-4	1	3	+	9	5
COc1cc(NC(=O)c2cc([N+](=O)[O-])ccc2NC(=O)CN2CCN(c3ccccn3)CC2)cc(OC)c1	55*	-2	-2	?	0	-6
COc1cccc(Cn2c(NCc3cccnc3)nc3c2c(=O)n(C)c(=O)n3C)c1	48	0	2	+	6	11
COc1cccc(OCCNC(=O)c2cc([N+](=O)[O-])cc([N+](=O)[O-])c2)c1	4	2	-2	+	1	4
Cn1c(SCC(=O)c2ccccc2)nnc1C1CC1	13	-1	-5	i	-2	-5
CCCCSc1nc(O)cc(=O)n1CC	-2	-4	-3	i	3	6
CC1CCCCC1N(C(=O)c1cc(C2CC2)on1)C1CCCCCC1 (centres undefined)	.	.	.	.	4	.
CS(=O)(=O)C1=NSC2=NC(=O)/C(=C\c3ccc(OS(=O)(=O)c4ccccc4)cc3)C(=N)N21	3	3	-2	i	-7	10
O=C(NCc1cccs1)C1CCCN(S(=O)(=O)c2ccccc2)C1 (centres undefined)	.	.	.	.	4	.
CC(C)CNS(=O)(=O)c1ccc(CCC(=O)NCC2CCCO2)cc1 (centres undefined)	0	-1	0	i	5	-4
